Consider 7 compounds from PubChem BioAssay (EPA / NIEHS).

Read-out in test [1]: Thrombomodulin, THBD (gene 7056)
As to the kind of experiment: BSK_CASM3C_Thrombomodulin: BioMAP Diversity Plus: CASM3C Assay for Thrombomodulin Biomarker Activity (AID 2283051).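 Also: thrombomodulin protein level measured by ELISA 24 h after dosing.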 The conditions noted are these: primary human coronary artery smooth muscle cells; actives raise or lower the signal.

Read-out in test [2]: Tissue Factor, F3 (gene 2152)
As to the kind of experiment: BSK_CASM3C_TissueFactor: BioMAP Diversity Plus: CASM3C Assay for Tissue Factor Biomarker Activity (AID 2283052).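 Also: cell surface tissue factor protein level read by ELISA.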 Particulars: primary human coronary artery smooth muscle cells; actives raise or lower the signal.

Read-out in test [3]: Interferon-gamma inducible Protein 10 (IP10), CXCL10 (gene 3627)
As to the kind of experiment: BSK_hDFCGF_IP10: BioMAP Diversity Plus: hDFCGF Assay for Interferon-gamma inducible Protein 10 (IP10) Biomarker Activity (AID 2283053). The conditions noted are these: primary human foreskin fibroblasts; actives raise or lower the signal. In a few lines:
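Primary foreskin fibroblasts, human; 24 h compound exposure; IP-10 by ELISA; bidirectional fit vs DMSO.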

Read-out in test [4]: Urokinase-type plasminogen activator receptor (uPAR), PLAUR (gene 5329)
Description: BSK_CASM3C_uPAR: BioMAP Diversity Plus: CASM3C Assay for Urokinase-type plasminogen activator receptor (uPAR) Biomarker Activity (AID 2283054).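 Also: cell-surface uPAR protein level quantified by ELISA.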 The conditions noted are these: primary human coronary artery smooth muscle cells; actives raise or lower the signal.

Read-out in test [5]: Vascular cell adhesion molecule 1 (VCAM1), VCAM1 (gene 7412)
As to the kind of experiment: BSK_CASM3C_VCAM1: BioMAP Diversity Plus: CASM3C Assay for Vascular cell adhesion molecule 1 (VCAM1) Biomarker Activity (AID 2283055).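 Also: VCAM-1 protein level quantified by ELISA on the cells.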 The conditions noted are these: primary human coronary artery smooth muscle cells; actives raise or lower the signal.

Read-out in test [6]: Collagen III, COL3A1 (gene 1281)
As to the kind of experiment: BSK_hDFCGF_CollagenIII: BioMAP Diversity Plus: hDFCGF Assay for Collagen III Biomarker Activity (AID 2283056). The conditions noted are these: primary human foreskin fibroblasts; actives raise or lower the signal. In a few lines:
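ELISA read-out of collagen III from human skin fibroblast cultures sampled 24 h post-dosing. Values were derived by bidirectional fitting relative to the DMSO vehicle control.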

Read-out in test [7]: Epidermal growth factor receptor (EGFR), EGFR (gene 1956)
Description: BSK_hDFCGF_EGFR: BioMAP Diversity Plus: hDFCGF Assay for Epidermal growth factor receptor (EGFR) Biomarker Activity (AID 2283057). The conditions noted are these: primary human foreskin fibroblasts; actives raise or lower the signal. Put shortly: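 hDFCGF system, primary human foreskin fibroblasts; compound 24 h; EGFR measured by ELISA; DMSO = negative control/baseline; bidirectional fitting.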

Read-out in test [8]: Interleukin-8 (IL8), CXCL8 (gene 3576)
Description: BSK_hDFCGF_IL8: BioMAP Diversity Plus: hDFCGF Assay for Interleukin-8 (IL8) Biomarker Activity (AID 2283058). The conditions noted are these: primary human foreskin fibroblasts; actives raise or lower the signal. Put shortly: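 Cells used are human skin primary fibroblasts. Chemical is added, cultures run 24 h, then IL-8 is quantified by ELISA, and gain or loss versus DMSO control is fitted in both directions.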

A short description of test [9]: BSK_hDFCGF_Proliferation: Cell Proliferation Assessment in the BioMAP Diversity Plus: hDFCGF Assay (AID 2283059).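 Also: curves fitted for both rise and fall of signal versus DMSO baseline.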 The conditions noted are these: primary human foreskin fibroblasts. In a few lines:
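Sub-confluent human foreskin fibroblast cultures receive test chemical […]. Relative cell number is quantified by sulforhodamine B staining (0.1%, after 10% TCA fixation) at 560 nm, with bidirectional fitting referenced to DMSO.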

Read-out in test [10]: Macrophage colony-stimulating factor (MCSF), CSF1 (gene 1435)
As to the kind of experiment: BSK_hDFCGF_MCSF: BioMAP Diversity Plus: hDFCGF Assay for Macrophage colony-stimulating factor (MCSF) Biomarker Activity (AID 2283060). Particulars: primary human foreskin fibroblasts; actives raise or lower the signal. In a few lines: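 Primary human foreskin fibroblasts dosed with chemical; 24 h later, M-CSF quantified by ELISA; curves fitted in both directions vs DMSO negative control.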

A short description of test [11]: BSK_hDFCGF_SRB: Viability Assessment in the BioMAP Diversity Plus: hDFCGF Assay (AID 2283061).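 Also: cells exposed to compound for 24 h before the read.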 The conditions noted are these: primary human foreskin fibroblasts. Put shortly:
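Readout is SRB absorbance at 560 nm, reflecting total protein in parallel cultures of human foreskin fibroblasts harvested 24 h after chemical dosing. Activity was fitted bidirectionally relative to DMSO.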

Read-out in test [12]: TIMP metallopeptidase inhibitor 1 (TIMP1), TIMP1 (gene 7076)
Description: BSK_hDFCGF_TIMP1: BioMAP Diversity Plus: hDFCGF Assay for TIMP metallopeptidase inhibitor 1 (TIMP1) Biomarker Activity (AID 2283062). The conditions noted are these: primary human foreskin fibroblasts; actives raise or lower the signal. Put shortly:
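Human skin fibroblasts (primary), hDFCGF system; compound exposure 24 h; TIMP-1 by ELISA; bidirectional fit vs DMSO negative control; overt cytotoxicity by SRB in parallel wells.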

Read-out in test [13]: Monokine induced gamma interferon (MIG), CXCL9 (gene 4283)
Description: BSK_hDFCGF_MIG: BioMAP Diversity Plus: hDFCGF Assay for Monokine induced gamma interferon (MIG) Biomarker Activity (AID 2283063). The conditions noted are these: primary human foreskin fibroblasts; actives raise or lower the signal. In a few lines:
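Chemicals were added to primary human foreskin fibroblast cultures, which were sampled 24 h later. MIG levels were then quantified by ELISA and responses fitted in both directions relative to DMSO.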

Read-out in test [14]: Vascular cell adhesion molecule 1 (VCAM1), VCAM1 (gene 7412)
As to the kind of experiment: BSK_hDFCGF_VCAM1: BioMAP Diversity Plus: hDFCGF Assay for Vascular cell adhesion molecule 1 (VCAM1) Biomarker Activity (AID 2283065).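 As to AC50: VCAM-1 protein level quantified by ELISA after 24 h chemical exposure.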 The conditions noted are these: primary human foreskin fibroblasts; actives raise or lower the signal. Put shortly:
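Human foreskin fibroblast primary cells, chemical exposure 24 h; VCAM-1 by ELISA; bidirectional fit, DMSO = negative control/baseline.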

Read-out in test [15]: Plasminogen activator inhibitor-1 (PAI1), SERPINE1 (gene 5054)
Description: BSK_hDFCGF_PAI1: BioMAP Diversity Plus: hDFCGF Assay for Plasminogen activator inhibitor-1 (PAI1) Biomarker Activity (AID 2283066). The conditions noted are these: primary human foreskin fibroblasts; actives raise or lower the signal. Put shortly: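 Primary dermal fibroblasts (human foreskin), hDFCGF system; compound 24 h; PAI-1 by ELISA; bidirectional fit vs DMSO control.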

Read-out in test [16]: Intercellular Adhesion Molecule 1 (ICAM1), ICAM1 (gene 3383)
As to the kind of experiment: BSK_KF3CT_ICAM1: BioMAP Diversity Plus: KF3CT Assay for Intercellular Adhesion Molecule 1 (ICAM1) Biomarker Activity (AID 2283067). The conditions noted are these: primary human keratinocytes with fibroblasts; actives raise or lower the signal. In a few lines: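 ICAM-1 levels are measured by ELISA 24 h after dosing a primary human co-culture of keratinocytes and foreskin fibroblasts. Activity in either direction is fitted relative to DMSO vehicle.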

Read-out in test [17]: Interferon-gamma inducible Protein 10 (IP10), CXCL10 (gene 3627)
As to the kind of experiment: BSK_KF3CT_IP10: BioMAP Diversity Plus: KF3CT Assay for Interferon-gamma inducible Protein 10 (IP10) Biomarker Activity (AID 2283068). The conditions noted are these: primary human keratinocytes with fibroblasts; actives raise or lower the signal. Put shortly: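 ELISA read-out of IP-10 after 24 h chemical dosing of human skin primary co-culture (keratinocytes, foreskin fibroblasts). Gain or loss of signal relative to DMSO, bidirectional curve fit.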

Read-out in test [18]: Interleukin-1 alpha (IL1a), IL1A (gene 3552)
Description: BSK_KF3CT_IL1a: BioMAP Diversity Plus: KF3CT Assay for Interleukin-1 alpha (IL1a) Biomarker Activity (AID 2283070). The conditions noted are these: primary human keratinocytes with fibroblasts; actives raise or lower the signal. Put shortly:
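Human keratinocyte plus foreskin fibroblast primary co-culture, sampled 24 h after chemical dosing. IL-1a measured by ELISA; responses fitted bidirectionally against DMSO baseline (negative control), so gain or loss of signal both count.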

The structures appear in SMILES notation. Calls of active or inactive are those of the source. The calls were made as follows: active = hit-call score of the fitted dose curve at least 0.9, where 1 is the maximum; inactive = score below 0.9.

The AC50 is the concentration giving half of the maximal activity seen. On to `Cc1ccc(O)c(C(C)(C)C)c1`, for which the result in test [1], in test [7] and in [8] was inactive. Besides, the AC50 is 36.3 µM (active) in test [2]; 34.9 µM (active) in [3]; 20 µM (active) in test [4]; 30 µM (active) in test [5]; 30.4 µM (active) in [6]; 13.6 µM (active) in [9]. In addition, the AC50 in test [10] was 30.9 µM (active); in test [11], 29.6 µM (active); in [12], 27.6 µM (active); in test [13] it was 36.7 µM (active); in [14], 39.1 µM (active); in test [15] it was 30.7 µM (active). Besides, the AC50 is 34.3 µM (active) in test [16], 37.5 µM (active) in [17] and 28.9 µM (active) in test [18].
Turning to `CCc1c(C)cc(N)c(CC)c1N`, the outcome in test [1], in test [2], in test [3], in [4], in test [5] and in test [6] was inactive. In addition, the result in [7], in test [8], in [9], in [10], in [11] and in test [12] was inactive. For the same compound, the outcome in test [13], in test [14], in [15], in test [16] and in test [17] was inactive. Further, in test [18], the AC50 was 1.94 µM (active).
`CC(=O)/C=C/C1=C(C)CCCC1(C)C`: the result in test [1], in test [2], in test [3], in test [4], in test [6] and in test [7] was inactive. Moreover, the outcome in test [8], in test [9], in [10], in [11], in test [12] and in test [13] was inactive. Moreover, the outcome in test [14], in test [15], in test [16], in test [17] and in test [18] was inactive. Also, the concentration at half-maximal activity (AC50) in test [5] was 0.016 µM (active).
As to `CCn1c2ccccc2c2cc(N)ccc21`, the AC50 in test [1] was 2.7 µM (active); in test [14], 0.855 µM (active). For the same compound, the result in test [2], in test [3], in test [4], in test [5], in test [6] and in [7] was inactive. Besides, the outcome in [8], in [9], in test [10], in test [11], in [12] and in test [13] was inactive. In addition, the result in [15], in test [16], in test [17] and in test [18] was inactive.
Consider `CC(=O)OCCC(C)CC(C)(C)C` (stereo not given), for which the result in test [1], in [2], in test [3], in test [4], in test [5] and in test [6] was inactive. The result in [7], in [8], in test [9], in test [10], in [11] and in test [12] was inactive. Also, the result in [13], in test [14], in test [15], in test [16], in [17] and in test [18] was inactive.
For the compound `O=C(O)c1cn(C2CC2)c2cc(N3CCNCC3)c(F)cc2c1=O`, the result in [1], in test [2], in test [3], in [4], in test [5] and in test [6] was inactive. In addition, the outcome in test [7], in [8], in test [9], in test [11], in test [12] and in test [13] was inactive. In addition, the outcome in [14], in [15], in [16], in test [17] and in [18] was inactive.
Take `O=C1CCCCCCCCCCCCCCO1`: the AC50 in test [1] was 27.8 µM (active); in test [2], 28.7 µM (active); in [4] it was 31.9 µM (active); in [5], 28 µM (active); in test [6], 11.4 µM (active); in test [9], 2.99 µM (active). The concentration at half-maximal activity (AC50) was 9.4 µM (active) in test [10], 20 µM (active) in test [15] and 17.9 µM (active) in test [16]. Besides, the result in test [3], in [7], in [8], in test [11], in test [12] and in [13] was inactive. Besides, the outcome in [14], in test [17] and in test [18] was inactive.
